Only some compounds are listed: those with a hit (about 6.9% of all), similar ones and a draw of the others.
CSC inhib: cancer stem cell inhibition. cancer stem cell-like cells viability, luminescence. inhibition, % at 7.5 µM. 300,000 tested, 1.1% active. AID 2717; in the data active = inhibition above about 75%; tested in HMLE shEcad cells
Mdm2-MdmX inh: human Mdm2/MdmX binding inhibition; O15151+Q00987; SaOS-2 split-luciferase Mdm2/MdmX complementation, luminescence; inhibition, % at 8 µM; 330,000 tested, 3% active; AID 485346;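 active = inhibition of at least 50% at 8 µM in the primary screen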
Target sequence (O15151 whole entry, looked up): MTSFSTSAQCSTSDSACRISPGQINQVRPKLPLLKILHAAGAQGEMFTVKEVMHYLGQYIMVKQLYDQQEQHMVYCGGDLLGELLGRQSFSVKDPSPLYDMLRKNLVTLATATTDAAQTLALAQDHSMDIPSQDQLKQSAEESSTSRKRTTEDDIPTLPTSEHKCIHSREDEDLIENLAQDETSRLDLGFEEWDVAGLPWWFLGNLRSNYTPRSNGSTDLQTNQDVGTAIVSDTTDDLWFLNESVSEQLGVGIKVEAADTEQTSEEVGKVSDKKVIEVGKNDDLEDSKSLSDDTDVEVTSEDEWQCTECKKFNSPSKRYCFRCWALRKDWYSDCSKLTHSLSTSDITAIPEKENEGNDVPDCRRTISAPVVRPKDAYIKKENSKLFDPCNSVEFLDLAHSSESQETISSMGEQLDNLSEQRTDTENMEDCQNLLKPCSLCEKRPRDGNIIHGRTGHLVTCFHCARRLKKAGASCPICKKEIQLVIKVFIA
Target sequence (Q00987 whole entry, looked up): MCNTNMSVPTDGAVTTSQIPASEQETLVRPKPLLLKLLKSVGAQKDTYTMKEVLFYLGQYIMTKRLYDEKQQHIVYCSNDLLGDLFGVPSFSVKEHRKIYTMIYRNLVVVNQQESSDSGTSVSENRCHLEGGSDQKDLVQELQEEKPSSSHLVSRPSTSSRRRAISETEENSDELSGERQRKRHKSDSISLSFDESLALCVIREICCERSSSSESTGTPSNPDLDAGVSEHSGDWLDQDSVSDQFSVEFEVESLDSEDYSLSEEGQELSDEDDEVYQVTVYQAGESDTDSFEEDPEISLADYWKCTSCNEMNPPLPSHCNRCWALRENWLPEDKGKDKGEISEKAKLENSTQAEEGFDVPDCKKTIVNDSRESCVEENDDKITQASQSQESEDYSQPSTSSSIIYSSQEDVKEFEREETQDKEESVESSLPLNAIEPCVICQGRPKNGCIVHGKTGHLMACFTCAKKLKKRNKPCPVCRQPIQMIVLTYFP
NR3A LBD binder: modulators (binders) of human NR3A ligand-binding domain; Tm shift relative to glycine control, % at 25 µM; 340,000 tested, 2.5% active; NR3A LBD differential scanning fluorimetry, Tm shift; 0% = protein alone, 100% = glycine-bound protein;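 active = melting temperature shift of at least 10% of the positive control shift, at one fixed dose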
MPTP block: blocks calcium-induced mitochondrial swelling; isolated mouse mitochondria, Ca2+ swelling absorbance, 30 min; inhibition, % at 10 µM; 360,000 tested, 1.4% active;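 active = inhibition of 50% or more, scaled per plate between neutral and stimulator controls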
Beta cell apopt: blocks beta cell apoptosis | protection from apoptosis, % (no concentration beside the values) | 300,000 tested, 0.8% active | INS-1E cytokine-induced death, ATP luminescence, 48 h; percent of positive-control rescue, neutral wells zero;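 active = Every replicate reaches about 75%, or at least half do and their mean reaches it too, limit read from the data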;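 note: higher means more ATP so stronger rescue from cytokine killing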
SKKanGAS inh: SKKanGAS growth inhibition | AID 1662 | 300,000 tested, 1.3% active | inhibition, % at 7.5 µM | S. pyogenes SKKanGAS, kanamycin growth, BacTiter-Glo, 6 h;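 active = mean replicate score, as percent of positive control median, at least 50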;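 note: strain carries kanamycin resistance gene driven by streptokinase promoter and grows in 40 µg/ml kanamycin; loss of luminescence reflects streptokinase promoter inhibition or plain growth inhibition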
Mdm2-MdmX conf: human Mdm2/MdmX binding inhibition, confirmed. shares compounds with Mdm2-MdmX inh. luminescent assay. inhibition, % at 8 µM. 10,000 tested, 55% active. AID 489028; in the data active = inhibition above about 40%
FLuc counter: full-length luciferase inhibition in Mdm2/MdmX counter-screen | SaOS-2 full-length luciferase counterscreen, luminescence | inhibition, % at 8 µM | shares compounds with Mdm2-MdmX inh | 6,200 tested, 77% active;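 active = mean inhibition at 8 µM reaching about 37%, which flags the compound as non-specific, limit read from the data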;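 note: p53-null SaOS-2 cells with luciferase driven by a doxycycline-inducible promoter; compound on cells about two nights before reading with doxycycline added after day one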
Large screens that a line does not name were inactive (follow-up assays come after a bar, where shown); ! = not active in a repeat.

COc1ccc(/C=N/Nc2nc3ccccc3[nH]2)c(OC)c1OC	none
CC(C)CCNc1nnnc2c1sc1nc(N3CCOCC3)c3c(c12)CC(C)(C)SC3	Mdm2-MdmX inh 51 | Mdm2-MdmX conf inactive
CC(C)OC(=O)c1sc2nc(-c3ccccc3)ccc2c1N	Mdm2-MdmX inh 52 | Mdm2-MdmX conf 45 | FLuc counter 180
O=C(Nc1ccc(-c2n[nH]c(=S)o2)cc1)c1ccccc1Cl	none
CCOC(=O)C(Cc1c[nH]c2ccccc12)NC(=O)c1ccccc1Br (stereo not given)	none
Cc1noc(-c2ccc(Cl)cc2)c1C(=O)O/N=C(\N)c1ccc(C(C)(C)C)cc1	CSC inhib 171, Mdm2-MdmX inh 100 | Mdm2-MdmX conf 98 | FLuc counter 60
CCCS(=O)(=O)NC(=O)C1(C)CCN(C(=O)c2ccccc2OC(F)(F)F)C1 (stereo not given)	none (no result: CSC inhib, Mdm2-MdmX inh, NR3A LBD binder, Beta cell apopt, SKKanGAS inh)
O=C(Nc1cccc(Cl)c1)c1cc2c(=O)n3ccccc3nc2s1	Mdm2-MdmX inh 55.6 | Mdm2-MdmX conf inactive
COc1cc(O)cc(O)c1C(=O)/C=C/c1ccccc1	Mdm2-MdmX inh 52 | Mdm2-MdmX conf inactive
COC(=O)c1ccc(CNC(=O)C(Cc2ccccc2)NC(=O)c2ccccc2)cc1 (stereo not given)	none (no result: CSC inhib, Mdm2-MdmX inh, NR3A LBD binder, Beta cell apopt, SKKanGAS inh)
COc1ccc(/C(C)=N/NC(=O)c2nnn(-c3nonc3N)c2CN(C)c2ccccc2)cc1	Mdm2-MdmX inh 50.1 | Mdm2-MdmX conf inactive
Cc1sc2nc(SCc3ccccc3)n(Cc3ccco3)c(=O)c2c1C	none
Cc1cc(OCC(=O)Nc2ccccn2)c2c(C)cc(=O)oc2c1	none (no result: Beta cell apopt)
CCNC(=O)N1C(=O)C2(OCCO2)c2ccccc21	none (no result: Beta cell apopt)
Cc1[nH]c2ccccc2c1/C=N/Nc1nc2ccccc2[nH]1	Mdm2-MdmX inh 61.5, Beta cell apopt 118.3, SKKanGAS inh 61.2 | Mdm2-MdmX conf inactive
Cc1nc(CCNC(=O)c2cc(COc3ccc(F)cc3Cl)on2)sc1C	none
O=c1[nH]c(=O)n(Cc2ccccc2)c2nc(-c3ccco3)cc(C(F)(F)F)c12	Mdm2-MdmX inh 53.1 | Mdm2-MdmX conf inactive
COc1ccccc1-c1cc(C(=O)Nc2cccnc2)no1	none (no result: Mdm2-MdmX inh)
O=C1c2cccc3c([N+](=O)[O-])ccc(c23)C(=O)N1c1ccccn1	CSC inhib 105.0, Mdm2-MdmX inh 96.3 (no result: Beta cell apopt) | Mdm2-MdmX conf 62.8 | FLuc counter inactive
O=C(Nc1cc(=O)[nH]c(=O)[nH]1)c1cccc(C(F)(F)F)c1	none
O=C(CSc1ccccn1)N/N=C/c1ccccc1[N+](=O)[O-]	none
CCn1c(SCC(=O)NC2CC2)nnc1-c1ccc(OC)cc1	none
Cc1cccc(C(=O)NCC(=O)N2CCN(S(=O)(=O)c3ccc4c(c3)OCCO4)CC2)c1	none (no result: CSC inhib, SKKanGAS inh)
O=C(NCCc1ccncc1)Nc1ccccc1	none
CC1(C)CC(=O)C=C(NC2=CC3OC(c4ccccc4)OCC3OC2=O)C1 (stereo not given)	Mdm2-MdmX inh 70 | Mdm2-MdmX conf inactive | FLuc counter 54
COc1ccc(NC(=S)Nc2cccc(Cl)c2Cl)cc1OC	none
C[C@@H]1c2ccccc2N2C[C@H](Cc3ccc(C(=O)c4ccccc4)cc3)C[C@@H]12	none (no result: CSC inhib, Mdm2-MdmX inh, NR3A LBD binder, Beta cell apopt, SKKanGAS inh)
S=C(NCCNCc1ccccc1)NC1CCCCC1	Mdm2-MdmX inh 51 (no result: NR3A LBD binder, MPTP block) | Mdm2-MdmX conf inactive
CC1CCCN(C(=O)Cn2nnc(-c3ccc(S(C)(=O)=O)cc3)n2)C1 (stereo not given)	none
CC1CCCCN1CCCNC(=O)CCCN1C(=O)c2cccnc2Sc2ccccc21 (stereo not given)	none
COc1cccc(/C=C2\SC(=S)N(CCCC(=O)N3CCCCC3CCO)C2=O)c1 (stereo not given)	Mdm2-MdmX inh 78 | Mdm2-MdmX conf 61 | FLuc counter inactive
Nc1nc(N)nc(-c2cccc(Cl)c2)n1	none (no result: SKKanGAS inh)
CCCCN(C)CCNC(=O)c1cc2c(-c3cccc(OC)c3)nn(C)c2s1	none
O=C(COC(=O)C1CC1)Nc1ccc(Cl)cc1Cl	none (no result: CSC inhib, SKKanGAS inh)
COc1cc2c(O)c3c(c(-c4ccc5c(c4)OCO5)c2cc1OC)C(=O)OC3	CSC inhib 91, Mdm2-MdmX inh 73 | Mdm2-MdmX conf 72 | FLuc counter inactive
CCCCCn1c(=N)n(CC(O)COc2ccccc2OC)c2ccccc21 (stereo not given)	Mdm2-MdmX inh 60.6! | Mdm2-MdmX conf inactive
Cc1ccc(C(=O)CC(=O)c2cccc(F)c2)c(O)c1	none
Cc1ccccc1OCC(O)Cn1c(=N)n(Cc2ccccc2)c2ccccc21 (stereo not given)	CSC inhib inconclusive, Mdm2-MdmX inh 97.4 | Mdm2-MdmX conf 95.7 | FLuc counter inactive
CC(=O)Nc1nc(-c2ccc3c(c2)CC(C)N3C(=O)C2CC2)c(C)s1 (stereo not given)	Mdm2-MdmX inh 85 | Mdm2-MdmX conf 85 | FLuc counter 54
Cc1cccc(NS(=O)(=O)c2nnc(NC(=O)c3ccc(Cl)cc3)s2)c1	none
CCOc1cc(/C=C2\CCC/C(=C\c3cc(Cl)c(O)c(OCC)c3)C2=O)cc(Cl)c1O	Mdm2-MdmX inh 100, Beta cell apopt 75 | Mdm2-MdmX conf 94 | FLuc counter inactive
Cc1ccc(C2CC(c3cccs3)=NN2C(=O)CSC2=NCCS2)cc1 (stereo not given)	Mdm2-MdmX inh 55 | Mdm2-MdmX conf inactive
O=C(NCCCc1ccccc1)c1c(O)nc2sccn2c1=O	Mdm2-MdmX inh 75.3 (no result: Beta cell apopt) | Mdm2-MdmX conf 56.8 | FLuc counter 51.9
O=C(COC(=O)c1ccccc1[N+](=O)[O-])Nc1cc(S(=O)(=O)N2CCOCC2)ccc1N1CCCC1	none
CC(C)n1nnc(-c2ccc(OCc3ccccc3F)cc2)n1	none
Cc1ccc(C(=O)c2c3ccc([N+](=O)[O-])cc3[n+]([O-])n2CCC(N)=O)cc1	none (no result: MPTP block)
Cc1cccc(N2CCN(CCCNC(=O)c3ccc(NC(=O)C4=CSCCO4)cc3)CC2C)c1 (stereo not given)	none
O=C(Nc1cccc(OC(F)(F)F)c1)[C@@H]1O[C@H](CO)[C@H](O)[C@H](O)[C@H]1O	none (no result: CSC inhib, Mdm2-MdmX inh, NR3A LBD binder, Beta cell apopt, SKKanGAS inh)
COc1cnc(-c2ccccn2)nc1NC(C)C	Mdm2-MdmX inh 79, SKKanGAS inh inconclusive | Mdm2-MdmX conf 87 | FLuc counter 48
CC1CCCN(C(=O)CCS(=O)(=O)c2ccc3c(c2)NC(=O)C(C)S3)C1 (stereo not given)	none
COc1cccc(-c2cc(C(=O)Nc3ccc(N(C)C(C)=O)cc3)c3cc(Br)ccc3n2)c1	Mdm2-MdmX inh 62 | Mdm2-MdmX conf inactive

Compound activity as filed in PubChem.
